We go through 15 compounds from PubChem BioAssay (EPA / NIEHS).

Assay [1] is described as follows: BSK_SAg_PBMCCytotoxicity: PBMC Cytotoxicity Assessment in the BioMAP Diversity Plus: SAg Assay (AID 2283093).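 Further: fitted both ways against DMSO so a hit may be loss or gain of signal.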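 On AC50: PBMC superantigen activated with SEB plus TSST-1 one hour after compound addition.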 The following applies: primary human HUVEC with PBMC. The method, boiled down: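 PBMC viability by Alamar Blue reduction, fluorescence read at 546/580 nm after 6 h dye exposure. Cells were dosed 1 h before SEB plus TSST-1 activation (20 ng/mL final each), then held 90 h; endothelial/PBMC human co-culture.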

Read-out in assay [2]: Interleukin-8 (IL8), CXCL8 (gene 3576)
In words: BSK_SAg_IL8: BioMAP Diversity Plus: SAg Assay for Interleukin-8 (IL8) Biomarker Activity (AID 2283094). The following applies: primary human HUVEC with PBMC; actives raise or lower the signal. The method, boiled down:
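ELISA readout of IL-8 from a superantigen-activated endothelial/PBMC primary human co-culture, taken 24 h post-dosing and fitted in both directions against DMSO; parallel SRB total-protein staining flags overt cytotoxicity.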

Assay [3] is described as follows: BSK_SAg_Proliferation: Cell Proliferation Assessment in the BioMAP Diversity Plus: SAg Assay (AID 2283095).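 Further: relative cell number as total protein by SRB absorbance in sub-confluent culture.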 The following applies: primary human HUVEC with PBMC. Put shortly:
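Relative cell number in the endothelial cell/PBMC co-culture was quantified at 96 h by SRB staining (0.1% SRB, 10% TCA fixation, read at 560 nm). Curves were fitted in both directions relative to DMSO baseline.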

A short description of assay [4]: BSK_SAg_SRB: Viability Assessment in the BioMAP Diversity Plus: SAg Assay (AID 2283096).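 Further: cells read one day after compound addition; hits may be either gain or loss of signal compared with DMSO.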 The conditions noted are these: primary human HUVEC with PBMC. The method, boiled down:
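Compounds were added to a human vascular co-culture of umbilical vein endothelium and PBMC. After 24 h, parallel cultures were fixed with 10% TCA, stained with 0.1% sulforhodamine B and read at 560 nm. Gain or loss of signal was fitted relative to DMSO.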

The target of assay [5] is Cytochrome P450 2C19 (Homo sapiens) (UniProt P33261). As to the kind of experiment: NVS_ADME_hCYP2C19: NovaScreen (NVS) CYP450-related Enzyme Activity (ADME) Assay for human CYP2C19 (AID 2283113; active means hit-call score of the fitted dose curve at least 0.9, where 1 is the maximum;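 further: potency for inhibition seen as loss of fluorescent signal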). Put shortly:
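Cell-free assay of recombinant human CYP2C19 expressed in insect cells, with a fluorogenic substrate; fluorescence intensity read 1 hour after dosing. Loss of signal relative to acetonitrile negative control indicates inhibition. Primary screen at 10 uM in duplicate, then concentration series.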

Assay [6] concerns the target human Matrix Metalloproteinase-9 (MMP9), MMP9 (gene 4318) (UniProt P14780). As to the kind of experiment: NVS_ENZ_hMMP9: NovaScreen (NVS) Enzymatic Assay for human Matrix Metalloproteinase-9 (MMP9) (AID 2283190; active means hit-call score of the fitted dose curve at least 0.9, where 1 is the maximum;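 further: cell-free recombinant MMP9 protease activity read by fluorescent substrate signal; active means inhibition seen as loss of fluorescence signal versus DMSO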). The method, boiled down: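 Screening concentration 25 uM, duplicate wells, then dose series for confirmation. Cell-free enzymatic reaction measured by fluorescence intensity 1 h post-dosing; decreased signal versus DMSO taken as activity.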

The target of assay [7] is human Caspase 5 (CASP5), CASP5 (gene 838) (UniProt P51878). As to the kind of experiment: NVS_ENZ_hCASP5: NovaScreen (NVS) Enzymatic Assay for human Caspase 5 (CASP5) (AID 2283137; active means hit-call score of the fitted dose curve at least 0.9, where 1 is the maximum). The method, boiled down:
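Loss of fluorescent signal versus DMSO scored for E. coli-derived human CASP5 cleaving a fluorescent substrate, 2 h post-dosing; compounds first tested at 25 uM in duplicate, hits rerun in concentration series with 50 uM top concentration.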

Assay [8] concerns the target human Beta-secretase (BACE), BACE1 (gene 23621) (UniProt P56817). In words: NVS_ENZ_hBACE: NovaScreen (NVS) Enzymatic Assay for human Beta-secretase (BACE) (AID 2283140; active means hit-call score of the fitted dose curve at least 0.9, where 1 is the maximum;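 further: hits are inhibitors that reduce fluorescent substrate signal versus DMSO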). Put shortly:
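Enzyme from SF9 cells was incubated 1 hour with compound and fluorogenic substrate, activity read by fluorescence. Single-concentration duplicates at 25 uM preceded concentration-response follow-up; fitting relative to DMSO baseline.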

Assay [9] addresses human CYP2D6, CYP2D6 (gene 1565) (UniProt P10635). As to the kind of experiment: NVS_ADME_hCYP2D6: NovaScreen (NVS) CYP450-related Enzyme Activity (ADME) Assay for human CYP2D6 (AID 2283107; active means hit-call score of the fitted dose curve at least 0.9, where 1 is the maximum). The method, boiled down:
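Cell-free assay using recombinant enzyme expressed in insect cells, with fluorescence-intensity readout of enzyme activity 1 hour after chemical dosing. Loss of signal versus acetonitrile negative control indicates inhibition. Primary screen ran in duplicate at 10 uM; actives were retested in concentration series.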

Assay [10] has as its target human CYP2C9, CYP2C9 (gene 1559) (UniProt P11712). In words: NVS_ADME_hCYP2C9: NovaScreen (NVS) CYP450-related Enzyme Activity (ADME) Assay for human CYP2C9 (AID 2283108; active means hit-call score of the fitted dose curve at least 0.9, where 1 is the maximum). Put shortly: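 Recombinant human CYP2C9 expressed in SF9 cells, fluorogenic substrate, fluorescence read 0.75 h after dosing. Chemicals first run in duplicate at 10 uM, with actives followed in concentration series; loss of signal versus acetonitrile baseline.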

Assay [11] concerns the target Cytochrome P450 3A4 (Homo sapiens) (UniProt P08684). As to the kind of experiment: NVS_ADME_hCYP3A4: NovaScreen (NVS) CYP450-related Enzyme Activity (ADME) Assay for human CYP3A4 (AID 2283110; active means hit-call score of the fitted dose curve at least 0.9, where 1 is the maximum). Put shortly: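 Recombinant CYP3A4 from insect cells, fluorescence enzyme read-out, 0.33 h after chemical addition. Acetonitrile = negative control/baseline. Primary HTS: 10 uM in duplicate; actives re-tested in concentration series.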

The target of assay [12] is rat CYP2A1, Cyp2a1 (gene 24894) (UniProt P11711). In words: NVS_ADME_rCYP2A1: NovaScreen (NVS) CYP450-related Enzyme Activity (ADME) Assay for rat CYP2A1 (AID 2283114). Put shortly:
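Cell-free fluorescence enzyme-activity read on recombinant rat CYP2A1, taken 0.75 h post-dosing. Compounds were screened in duplicate at 10 uM, then hits tested in concentration series (max 20 uM); inhibition scored relative to acetonitrile baseline.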

The target in assay [13] is rat CYP2A2, Cyp2a2 (gene 24895) (UniProt P15149). As to the kind of experiment: NVS_ADME_rCYP2A2: NovaScreen (NVS) CYP450-related Enzyme Activity (ADME) Assay for rat CYP2A2 (AID 2283116; active means hit-call score of the fitted dose curve at least 0.9, where 1 is the maximum). The method, boiled down: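 Compounds first tested in duplicate at 10 uM, then in singleton concentration series up to 20 uM when over threshold. Activity of the recombinant enzyme read by fluorescence at 0.2 h, normalised to acetonitrile vehicle.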

The target in assay [14] is human Esterase Plasma (ES), BCHE (gene 590) (UniProt P06276). As to the kind of experiment: NVS_ENZ_hES: NovaScreen (NVS) Enzymatic Assay for human Esterase Plasma (ES) (AID 2283157; active means hit-call score of the fitted dose curve at least 0.9, where 1 is the maximum). Put shortly:
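Human plasma-derived enzyme, cell-free, colorimetric readout at 0.25 h. Primary screen 25 uM in duplicate; hits (e.g. ≥30% inhibition) rerun singleton up to 50 uM. DMSO = negative control/baseline.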

The target in assay [15] is Mitogen-activated protein kinase 3 (Homo sapiens) (UniProt P27361). In words: NVS_ENZ_hMAPK3: NovaScreen (NVS) Enzymatic Assay for human Mitogen-Activated Protein Kinase 3 (MAPK 3) (AID 2283177; active means hit-call score of the fitted dose curve at least 0.9, where 1 is the maximum). Put shortly: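 Chemicals were first tested in duplicate at 25 uM, with hits re-run as concentration series (max 50 uM). Recombinant enzyme activity, measured 1 h post-dose in a cell-free format, was read by fluorescence/mobility shift relative to DMSO.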

Several values for one entry are separate records, joined by “and”; a condition that tells them apart may be missing. Identical values can stand only once. Inconclusive results are not listed. Activity calls are given as the source filed them. How the source made its calls, unless noted: active means hit-call score of the fitted dose curve at least 0.9, where 1 is the maximum; inactive means score below 0.9.

Chain of human CYP2D6, CYP2D6 (gene 1565) (P10635 whole entry, looked up): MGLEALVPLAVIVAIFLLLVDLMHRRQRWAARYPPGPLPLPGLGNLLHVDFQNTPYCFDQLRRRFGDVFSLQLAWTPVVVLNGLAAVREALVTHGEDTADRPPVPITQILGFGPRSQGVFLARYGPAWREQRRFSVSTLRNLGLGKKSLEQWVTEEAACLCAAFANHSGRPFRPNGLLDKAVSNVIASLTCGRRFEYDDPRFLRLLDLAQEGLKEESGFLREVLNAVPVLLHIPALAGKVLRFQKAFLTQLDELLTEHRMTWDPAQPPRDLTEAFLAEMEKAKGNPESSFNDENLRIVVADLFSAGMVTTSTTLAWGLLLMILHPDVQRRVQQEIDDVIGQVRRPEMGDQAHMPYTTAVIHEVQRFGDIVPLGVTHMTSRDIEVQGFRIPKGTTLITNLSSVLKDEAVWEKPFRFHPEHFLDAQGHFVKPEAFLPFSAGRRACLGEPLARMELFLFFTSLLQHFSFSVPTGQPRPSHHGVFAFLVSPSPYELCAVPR
Chain of human Esterase Plasma (ES), BCHE (gene 590) (P06276 whole entry, looked up): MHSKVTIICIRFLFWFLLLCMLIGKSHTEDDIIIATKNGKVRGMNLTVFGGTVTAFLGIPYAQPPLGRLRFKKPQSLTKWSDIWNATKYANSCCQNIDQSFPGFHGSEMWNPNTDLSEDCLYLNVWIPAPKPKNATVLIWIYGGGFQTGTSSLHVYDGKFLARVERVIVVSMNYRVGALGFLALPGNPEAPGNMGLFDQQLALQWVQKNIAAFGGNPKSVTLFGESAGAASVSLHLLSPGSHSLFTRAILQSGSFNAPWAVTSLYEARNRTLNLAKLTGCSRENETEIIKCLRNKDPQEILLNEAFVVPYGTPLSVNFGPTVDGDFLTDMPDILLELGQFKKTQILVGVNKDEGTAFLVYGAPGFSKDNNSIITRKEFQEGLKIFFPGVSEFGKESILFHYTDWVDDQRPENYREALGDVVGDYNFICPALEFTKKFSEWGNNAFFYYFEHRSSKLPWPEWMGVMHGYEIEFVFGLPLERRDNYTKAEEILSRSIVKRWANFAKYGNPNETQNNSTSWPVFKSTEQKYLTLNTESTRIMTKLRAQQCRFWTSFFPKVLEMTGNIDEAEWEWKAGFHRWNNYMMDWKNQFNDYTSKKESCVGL
Chain of human Beta-secretase (BACE), BACE1 (gene 23621) (P56817 whole entry, looked up): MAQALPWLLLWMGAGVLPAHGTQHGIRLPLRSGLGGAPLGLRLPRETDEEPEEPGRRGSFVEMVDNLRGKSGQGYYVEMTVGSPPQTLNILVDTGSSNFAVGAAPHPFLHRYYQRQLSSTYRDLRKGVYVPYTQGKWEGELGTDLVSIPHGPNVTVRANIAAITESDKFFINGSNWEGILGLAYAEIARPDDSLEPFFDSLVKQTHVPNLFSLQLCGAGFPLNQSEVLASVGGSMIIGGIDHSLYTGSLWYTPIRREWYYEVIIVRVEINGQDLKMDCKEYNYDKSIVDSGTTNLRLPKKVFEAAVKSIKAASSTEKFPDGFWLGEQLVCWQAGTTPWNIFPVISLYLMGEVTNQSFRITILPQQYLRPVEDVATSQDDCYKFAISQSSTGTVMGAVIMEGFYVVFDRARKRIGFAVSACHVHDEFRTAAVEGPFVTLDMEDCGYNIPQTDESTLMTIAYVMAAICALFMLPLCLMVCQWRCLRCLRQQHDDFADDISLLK
Chain of human CYP2C9, CYP2C9 (gene 1559) (P11712 whole entry, looked up): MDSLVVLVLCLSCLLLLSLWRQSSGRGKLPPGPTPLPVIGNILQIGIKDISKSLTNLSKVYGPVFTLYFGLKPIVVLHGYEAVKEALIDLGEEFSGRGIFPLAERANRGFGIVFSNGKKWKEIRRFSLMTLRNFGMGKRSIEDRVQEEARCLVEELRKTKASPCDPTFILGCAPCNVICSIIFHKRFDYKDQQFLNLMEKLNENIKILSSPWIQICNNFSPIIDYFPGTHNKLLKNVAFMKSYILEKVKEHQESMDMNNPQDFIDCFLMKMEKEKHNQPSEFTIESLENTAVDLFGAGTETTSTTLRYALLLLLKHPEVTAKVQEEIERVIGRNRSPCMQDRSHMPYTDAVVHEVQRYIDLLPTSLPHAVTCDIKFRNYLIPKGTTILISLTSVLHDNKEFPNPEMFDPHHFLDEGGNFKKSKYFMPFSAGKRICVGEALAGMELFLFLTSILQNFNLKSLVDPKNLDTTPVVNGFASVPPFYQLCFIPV
Chain of human Matrix Metalloproteinase-9 (MMP9), MMP9 (gene 4318) (P14780 whole entry, looked up): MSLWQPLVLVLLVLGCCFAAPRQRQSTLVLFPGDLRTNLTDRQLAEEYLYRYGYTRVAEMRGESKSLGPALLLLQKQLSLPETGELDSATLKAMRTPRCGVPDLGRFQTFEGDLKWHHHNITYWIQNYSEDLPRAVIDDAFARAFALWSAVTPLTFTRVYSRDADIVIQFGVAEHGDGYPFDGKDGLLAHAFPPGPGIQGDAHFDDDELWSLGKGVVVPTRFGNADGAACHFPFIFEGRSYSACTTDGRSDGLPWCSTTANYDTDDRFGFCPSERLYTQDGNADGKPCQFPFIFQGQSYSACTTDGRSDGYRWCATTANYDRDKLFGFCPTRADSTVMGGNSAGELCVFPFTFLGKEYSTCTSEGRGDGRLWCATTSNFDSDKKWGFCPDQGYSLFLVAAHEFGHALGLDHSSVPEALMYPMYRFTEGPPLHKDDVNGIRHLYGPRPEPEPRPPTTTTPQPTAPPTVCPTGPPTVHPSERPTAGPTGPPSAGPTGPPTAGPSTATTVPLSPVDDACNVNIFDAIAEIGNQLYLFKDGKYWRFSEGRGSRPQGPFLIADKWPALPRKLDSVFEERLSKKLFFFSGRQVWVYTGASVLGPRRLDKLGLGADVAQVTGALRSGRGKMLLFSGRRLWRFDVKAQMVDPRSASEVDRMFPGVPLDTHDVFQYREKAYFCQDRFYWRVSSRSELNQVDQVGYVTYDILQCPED
Chain of rat CYP2A2, Cyp2a2 (gene 24895) (P15149 whole entry, looked up): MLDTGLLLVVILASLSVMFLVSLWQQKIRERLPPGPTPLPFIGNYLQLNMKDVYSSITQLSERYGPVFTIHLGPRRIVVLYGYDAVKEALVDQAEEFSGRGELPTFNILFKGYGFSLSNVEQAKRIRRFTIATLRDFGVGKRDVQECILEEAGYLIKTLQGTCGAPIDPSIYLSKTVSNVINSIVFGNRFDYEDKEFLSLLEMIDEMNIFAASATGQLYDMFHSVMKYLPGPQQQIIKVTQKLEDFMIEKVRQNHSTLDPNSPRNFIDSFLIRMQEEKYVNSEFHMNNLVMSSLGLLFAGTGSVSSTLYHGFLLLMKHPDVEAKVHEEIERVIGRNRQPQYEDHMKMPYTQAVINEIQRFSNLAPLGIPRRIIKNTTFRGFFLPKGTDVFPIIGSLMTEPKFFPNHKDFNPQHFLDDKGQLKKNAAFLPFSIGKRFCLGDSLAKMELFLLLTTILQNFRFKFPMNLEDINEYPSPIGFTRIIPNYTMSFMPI
Chain of human Caspase 5 (CASP5), CASP5 (gene 838) (P51878 whole entry, looked up): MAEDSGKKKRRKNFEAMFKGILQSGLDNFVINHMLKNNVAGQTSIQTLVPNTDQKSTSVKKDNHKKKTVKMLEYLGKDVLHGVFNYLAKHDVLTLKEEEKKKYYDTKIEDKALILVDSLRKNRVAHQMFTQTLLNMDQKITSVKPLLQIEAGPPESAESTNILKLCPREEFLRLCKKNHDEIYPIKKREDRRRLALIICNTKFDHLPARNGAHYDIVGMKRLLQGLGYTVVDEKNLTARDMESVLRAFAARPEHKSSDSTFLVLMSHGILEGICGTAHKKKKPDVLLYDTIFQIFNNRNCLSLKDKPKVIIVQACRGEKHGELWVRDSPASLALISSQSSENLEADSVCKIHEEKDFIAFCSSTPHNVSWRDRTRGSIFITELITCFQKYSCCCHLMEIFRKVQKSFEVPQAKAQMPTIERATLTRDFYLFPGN
Chain of Cytochrome P450 3A4 (Homo sapiens) (P08684 whole entry, looked up): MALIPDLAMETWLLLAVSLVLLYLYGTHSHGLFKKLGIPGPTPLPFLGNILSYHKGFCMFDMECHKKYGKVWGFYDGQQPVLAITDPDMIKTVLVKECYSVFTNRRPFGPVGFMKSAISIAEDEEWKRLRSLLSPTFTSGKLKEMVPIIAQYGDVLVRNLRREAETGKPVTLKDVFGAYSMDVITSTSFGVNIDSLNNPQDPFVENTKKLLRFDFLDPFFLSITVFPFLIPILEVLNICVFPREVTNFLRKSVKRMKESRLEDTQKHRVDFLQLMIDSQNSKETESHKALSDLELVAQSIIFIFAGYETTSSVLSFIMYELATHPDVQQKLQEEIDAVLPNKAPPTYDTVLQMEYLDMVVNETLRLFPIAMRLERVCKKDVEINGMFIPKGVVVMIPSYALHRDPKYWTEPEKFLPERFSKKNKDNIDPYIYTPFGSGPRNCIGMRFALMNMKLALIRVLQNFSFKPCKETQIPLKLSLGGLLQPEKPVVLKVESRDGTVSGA
Chain of rat CYP2A1, Cyp2a1 (gene 24894) (P11711 whole entry, looked up): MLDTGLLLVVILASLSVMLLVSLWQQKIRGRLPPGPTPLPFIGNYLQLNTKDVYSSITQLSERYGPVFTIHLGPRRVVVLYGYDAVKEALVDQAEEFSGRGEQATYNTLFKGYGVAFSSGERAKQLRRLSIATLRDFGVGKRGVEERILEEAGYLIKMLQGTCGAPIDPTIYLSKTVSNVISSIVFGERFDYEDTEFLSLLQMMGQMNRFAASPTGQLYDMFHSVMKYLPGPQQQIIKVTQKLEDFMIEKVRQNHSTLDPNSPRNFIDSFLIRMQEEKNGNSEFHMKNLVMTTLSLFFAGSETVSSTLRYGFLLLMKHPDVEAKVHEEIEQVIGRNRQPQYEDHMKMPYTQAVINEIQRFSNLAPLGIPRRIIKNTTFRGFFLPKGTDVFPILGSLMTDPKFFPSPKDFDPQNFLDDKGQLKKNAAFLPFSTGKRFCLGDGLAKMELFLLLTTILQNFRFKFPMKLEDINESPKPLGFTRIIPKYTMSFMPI

Take `CC=Cc1ccc(OCC)c(O)c1`: the outcome in assay [1], in assay [2], in assay [3] and in assay [4] was inactive.
As a reminder, the AC50 is the concentration at which the activity in the assay is half-maximal. On to `CSCCC=O`, for which the outcome in [1], in assay [2] and in assay [4] was inactive. Moreover, the half-maximal activity concentration (AC50) in assay [3] was 38.6 µM (active); in [5], 0.29 µM (active); in [6], 0.684 µM (active).
`CC(=O)C1(C)CC2=C(CCCC2(C)C)CC1C` (configuration not stated): the concentration at half-maximal activity (AC50) was 12 µM (active) in assay [1], 34.4 µM (active) in [2], 9.65 µM (active) in assay [3] and 26.8 µM (active) in assay [4].
Turning to `Oc1c(Cl)cc(Cl)c(Cl)c1Cc1c(O)c(Cl)cc(Cl)c1Cl`, the AC50 was 12.9 µM (active) in assay [1]; 4.7 µM (active) in [2]; 4.05 µM (active) in assay [3]; 15.6 µM (active) in [4]; 2.9 µM (active) in assay [7]; 1.21 µM (active) in [8].
On to `C=C(C)C(=O)OCCOCCOCCOC(=O)C(=C)C`, for which the outcome in assay [1], in [2], in assay [3] and in assay [4] was inactive.
Turning to `CC1(C)CCC[C@]2(C)[C@H]3CCO[C@]3(C)CC[C@@H]12`, the AC50 in assay [1] is 31.8 µM (active) and 33.4 µM (active); in [3], 33.6 µM (active) and 32.7 µM (active). In addition, the result in assay [2] and in assay [4] was inactive.
Turning to `CC(=O)C(C)O` (configuration not stated), the concentration at half-maximal activity (AC50) in assay [9] is 5 µM (active).
In the case of `CCCCC(CC)COC(C)=O` (configuration not stated), the concentration at half-maximal activity (AC50) in assay [9] is 5 µM (active).
Regarding `CCCCCCOCCOCCO`, the half-maximal activity concentration (AC50) in assay [10] was 0.238 µM (active).
Consider `C1CCCCC1`, for which the call in assay [11] was inactive.
Take `C=Cc1ccc(C)cc1`: the compound was classed as inactive in assay [12].
Turning to `CC1(C)C(=O)N(Cl)C(=O)N1Br`, in [13], the concentration at half-maximal activity (AC50) is 5.02 µM (active).
On to `COCCOC(=O)c1ccccc1C(=O)OCCOC`, for which the half-maximal activity concentration (AC50) in [14] was 18.6 µM (active).
With `CC(C)(C)CC(C)(C)c1ccc(OCCOCC[N+](C)(C)Cc2ccccc2)cc1`, in [14], the AC50 was 0.791 µM (active).
In the case of `[O-]n1ccccc1=S.[O-]n1ccccc1=S.[Zn+2]`, the call in assay [15] was inactive.
